Reference: PubChem BioAssay AID1159580 (chemical genetic matrix, 2015)
Hit rate of the full screen: of about 5,500 compounds, about 2,000 (36%) were called active. Roughly 18% stayed inconclusive and do not appear here. This is one part of the list. A number with no mark means an inactive call. Rule as the data show it: active = normalized growth mostly below about 0.91 (no sharp cut-off); inconclusive = no clear call, values can overlap the other calls; inactive = mostly above about 0.92.

Assay: chemical genetic growth profiling, strain panel (AID 1159580);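 also: tested at 20 µM; growth read once vehicle control cultures reached saturation at 30 °C; 1 = growth at the plate median or of vehicle wells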
Details: growth OD

CC(C)=CCc1c(O)cc2oc(C)cc(=O)c2c1O
normalized growth (S. cerevisiae deletion strains, locus YJR043C, strain POL32, stronger effect = lower value): 0.847 (active)
normalized growth (S. cerevisiae deletion strains, locus YJR066W, strain TOR1, stronger effect = lower value): 0.941
normalized growth (S. cerevisiae deletion strains, locus YJR075W, strain HOC1, stronger effect = lower value): 1.03
normalized growth (S. cerevisiae deletion strains, locus YKL009W, strain mrt4, stronger effect = lower value): 0.974
normalized growth (S. cerevisiae deletion strains, locus YKL068W, stronger effect = lower value): 0.982
normalized growth (S. cerevisiae deletion strains, locus YKL085W, strain MDH1 (second series), stronger effect = lower value): 0.983
normalized growth (S. cerevisiae deletion strains, locus YKL085W, strain MDH1, stronger effect = lower value): 0.983
normalized growth (S. cerevisiae deletion strains, locus YKL160W, strain elf1, stronger effect = lower value): 0.963
normalized growth (S. cerevisiae deletion strains, locus YKL190W, strain CNB1, stronger effect = lower value): 1
normalized growth (S. cerevisiae deletion strains, locus YKR001C, strain vps1, stronger effect = lower value): 0.723 (active)
normalized growth (S. cerevisiae deletion strains, locus YKR026C, strain gcn3, stronger effect = lower value): 0.977
normalized growth (S. cerevisiae deletion strains, locus YKR091W, strain srl3, stronger effect = lower value): 0.98
normalized growth (S. cerevisiae deletion strains, locus YLL001W, strain dnm1, stronger effect = lower value): 0.964
normalized growth (S. cerevisiae deletion strains, locus YLL026W, stronger effect = lower value): 0.981
normalized growth (S. cerevisiae deletion strains, locus YLL041C, strain sdh2, stronger effect = lower value): 0.979
normalized growth (S. cerevisiae deletion strains, locus YLR027C, strain aat2, stronger effect = lower value): 0.983
normalized growth (S. cerevisiae deletion strains, locus YLR039C, strain RIC1, stronger effect = lower value): 0.834
normalized growth (S. cerevisiae deletion strains, locus YLR058C, strain SHM2, stronger effect = lower value): 0.966
normalized growth (S. cerevisiae deletion strains, locus YLR102C, strain apc9, stronger effect = lower value): 0.987
normalized growth (S. cerevisiae deletion strains, locus YLR113W, strain HOG1, stronger effect = lower value): 0.854 (active)
normalized growth (S. cerevisiae deletion strains, locus YLR221C, strain rsa3, stronger effect = lower value): 0.95
normalized growth (S. cerevisiae deletion strains, locus YLR258W, strain gsy2, stronger effect = lower value): 0.97
normalized growth (S. cerevisiae deletion strains, locus YLR262C, strain YPT6 (second series), stronger effect = lower value): 0.781 (active)
normalized growth (S. cerevisiae deletion strains, locus YLR268W, strain sec22, stronger effect = lower value): 0.939
normalized growth (S. cerevisiae deletion strains, locus YLR320W, strain mms22, stronger effect = lower value): 0.961
normalized growth (S. cerevisiae deletion strains, locus YLR330W, strain CHS5, stronger effect = lower value): 0.937
normalized growth (S. cerevisiae deletion strains, locus YLR342W, strain FKS1, stronger effect = lower value): 0.974
normalized growth (S. cerevisiae deletion strains, locus YLR357W, strain rsc2, stronger effect = lower value): 0.913
normalized growth (S. cerevisiae deletion strains, locus YLR370C, strain arc18, stronger effect = lower value): 0.996
normalized growth (S. cerevisiae deletion strains, locus YLR371W, strain rom2, stronger effect = lower value): 0.957
normalized growth (S. cerevisiae deletion strains, locus YLR384C, strain iki3, stronger effect = lower value): 0.976
normalized growth (S. cerevisiae deletion strains, locus YLR418C, strain cdc73, stronger effect = lower value): 0.898
normalized growth (S. cerevisiae deletion strains, locus YML016C, strain PPZ1, stronger effect = lower value): 0.997
normalized growth (S. cerevisiae deletion strains, locus YML032C, strain rad52, stronger effect = lower value): 0.907
normalized growth (S. cerevisiae deletion strains, locus YML120C, strain ndi1, stronger effect = lower value): 0.98
normalized growth (S. cerevisiae deletion strains, locus YML124C, strain tub3, stronger effect = lower value): 0.985
normalized growth (S. cerevisiae deletion strains, locus YMR058W, strain fet3, stronger effect = lower value): 0.946
normalized growth (S. cerevisiae deletion strains, locus YMR078C, strain ctf18, stronger effect = lower value): 0.994
normalized growth (S. cerevisiae deletion strains, locus YMR125W, strain sto1, stronger effect = lower value): 0.981
normalized growth (S. cerevisiae deletion strains, locus YMR129W, stronger effect = lower value): 0.98
normalized growth (S. cerevisiae deletion strains, locus YMR205C, strain PFK2, stronger effect = lower value): 0.954
normalized growth (S. cerevisiae deletion strains, locus YMR223W, strain ubp8, stronger effect = lower value): 0.931
normalized growth (S. cerevisiae deletion strains, locus YMR231W, strain pep5, stronger effect = lower value): 0.981
normalized growth (S. cerevisiae deletion strains, locus YMR263W, strain SAP30, stronger effect = lower value): 0.992
normalized growth (S. cerevisiae deletion strains, locus YMR307W, strain GAS1, stronger effect = lower value): 0.549 (active)
normalized growth (S. cerevisiae deletion strains, locus YNL067W, strain RPL9B, stronger effect = lower value): 1.01
normalized growth (S. cerevisiae deletion strains, locus YNL071W, strain lat1, stronger effect = lower value): 0.975
normalized growth (S. cerevisiae deletion strains, locus YNL153C, strain GIM3, stronger effect = lower value): 0.932
normalized growth (S. cerevisiae deletion strains, locus YNL183C, strain NPR1, stronger effect = lower value): 0.91
normalized growth (S. cerevisiae deletion strains, locus YNL209W, strain ssb2, stronger effect = lower value): 0.996
normalized growth (S. cerevisiae deletion strains, locus YNL233W, strain BNI4, stronger effect = lower value): 0.926
normalized growth (S. cerevisiae deletion strains, locus YNL248C, strain rpa49, stronger effect = lower value): 0.968
normalized growth (S. cerevisiae deletion strains, locus YNL250W, strain rad50, stronger effect = lower value): 0.993
normalized growth (S. cerevisiae deletion strains, locus YNL271C, strain bni1, stronger effect = lower value): 0.98
normalized growth (S. cerevisiae deletion strains, locus YNL298W, strain CLA4, stronger effect = lower value): 0.954
normalized growth (S. cerevisiae deletion strains, locus YNL307C, strain MCK1, stronger effect = lower value): 0.989
normalized growth (S. cerevisiae deletion strains, locus YNL322C, strain KRE1 (second series), stronger effect = lower value): 0.964
normalized growth (S. cerevisiae deletion strains, locus YNR049C, strain mso1, stronger effect = lower value): 0.964
normalized growth (S. cerevisiae deletion strains, locus YNR052C, strain pop2, stronger effect = lower value): 1
normalized growth (S. cerevisiae deletion strains, locus YOL012C, strain htz1): 1.24
normalized growth (S. cerevisiae deletion strains, locus YOL147C, strain pex11, stronger effect = lower value): 0.954
normalized growth (S. cerevisiae deletion strains, locus YOR001W, strain rrp6, stronger effect = lower value): 0.981
normalized growth (S. cerevisiae deletion strains, locus YOR061W, strain CKA2, stronger effect = lower value): 0.955
normalized growth (S. cerevisiae deletion strains, locus YOR069W, strain VPS5, stronger effect = lower value): 0.987
normalized growth (S. cerevisiae deletion strains, locus YOR070C, strain gyp1, stronger effect = lower value): 0.983
normalized growth (S. cerevisiae deletion strains, locus YOR080W, strain dia2, stronger effect = lower value): 1
normalized growth (S. cerevisiae deletion strains, locus YOR083W, strain WHI5, stronger effect = lower value): 0.947
normalized growth (S. cerevisiae deletion strains, locus YOR106W, strain vam3, stronger effect = lower value): 0.934
normalized growth (S. cerevisiae deletion strains, locus YOR136W, strain idh2, stronger effect = lower value): 0.979
normalized growth (S. cerevisiae deletion strains, locus YOR144C, strain elg1, stronger effect = lower value): 0.965
normalized growth (S. cerevisiae deletion strains, locus YOR184W, strain ser1, stronger effect = lower value): 0.829 (active)
normalized growth (S. cerevisiae deletion strains, locus YOR231W, strain MKK1, stronger effect = lower value): 0.958
normalized growth (S. cerevisiae deletion strains, locus YOR265W, strain rbl2, stronger effect = lower value): 0.971
normalized growth (S. cerevisiae deletion strains, locus YOR270C, strain vph1, stronger effect = lower value): 1.08
normalized growth (S. cerevisiae deletion strains, locus YOR290C, strain snf2, stronger effect = lower value): 0.939
normalized growth (S. cerevisiae deletion strains, locus YOR316C, strain cot1, stronger effect = lower value): 0.997
normalized growth (S. cerevisiae deletion strains, locus YPL051W, strain arl3, stronger effect = lower value): 0.952
normalized growth (S. cerevisiae deletion strains, locus YPL055C, strain LGE1, stronger effect = lower value): 0.945
normalized growth (S. cerevisiae deletion strains, locus YPL078C, strain atp4, stronger effect = lower value): 0.966
normalized growth (S. cerevisiae deletion strains, locus YPL106C, strain sse1, stronger effect = lower value): 0.978
normalized growth (S. cerevisiae deletion strains, locus YPL240C, strain hsp82, stronger effect = lower value): 0.982
normalized growth (S. cerevisiae deletion strains, locus YPL256C, strain CLN2, stronger effect = lower value): 1.01
normalized growth (S. cerevisiae deletion strains, locus YPR119W, strain clb2, stronger effect = lower value): 0.995
normalized growth (S. cerevisiae deletion strains, locus YPR141C, strain kar3, stronger effect = lower value): 1
normalized growth (S. cerevisiae deletion strains, locus YPR163C, strain tif3, stronger effect = lower value): 0.975
normalized growth (S. cerevisiae deletion strains, locus YPR167C, strain met16, stronger effect = lower value): 0.956
normalized growth (S. cerevisiae deletion strains, strain wtn01, stronger effect = lower value): 0.891 (active)
normalized growth (S. cerevisiae strains, strain wild type, stronger effect = lower value): 0.922
